According to the supplement of paper PMC6992640:
± gives the standard deviation of the averaged measurements.

What was measured:
Assay in all cases: cell viability (% of vehicle); higher = less cytotoxic
Settings in all cases: 10 µM; 72 h
HCI03 = system: HCI03 (cells of an ER-positive luminal breast cancer xenograft)
HCI09 = system: HCI09 (cells of a triple-negative luminal androgen receptor type breast cancer xenograft)
HCI11 = system: HCI11 (cells of an ER-positive luminal breast cancer xenograft)
HCI13 = system: HCI13 (cells of an ER-positive luminal breast cancer xenograft)
HCI16 = system: HCI16 (cells of a triple-negative basal-like breast cancer xenograft)
UCD52 = system: UCD52 (cells of a triple-negative basal-like breast cancer xenograft)
WHIM2 = system: WHIM2 (cells of a triple-negative basal-like breast cancer xenograft)
WHIM30 = system: WHIM30 (cells of a triple-negative basal-like breast cancer xenograft)
HCI01 = system: HCI01 (cells of a triple-negative basal-like breast cancer xenograft)
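Note: PDX cells carrying CMV promoter-driven luciferase, viability read as total photon flux per second by IVIS imaging following D-luciferin, vehicle control 0.1% DMSO.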

Structure (SMILES)	cell viability (HCI03)	cell viability (HCI09)	cell viability (HCI11)	cell viability (HCI13)	cell viability (HCI16)	cell viability (UCD52)	cell viability (WHIM2)	cell viability (WHIM30)	cell viability (HCI01)
CCN(CC)CCOc1ccc(C(=C(Cl)c2ccccc2)c2ccccc2)cc1.O=C(O)CC(O)(CC(=O)O)C(=O)O [Clomiphene citrate]	51.5	34.9 ± 3.9	95.8	39.3 ± 1.4	134	62.5 ± 0.63	35.1 ± 12	146 ± 15	–
CC(=O)c1c(C)c2cnc(Nc3ccc(N4CCNCC4)cn3)nc2n(C2CCCC2)c1=O.O=S(=O)(O)CCO	–	78 ± 29	154	179 ± 75	180	105 ± 7.7	103 ± 13	145 ± 2.8	154 ± 77
CCCc1nc(C(C)(C)O)c(C(=O)OCc2oc(=O)oc2C)n1Cc1ccc(-c2ccccc2-c2nn[nH]n2)cc1 [Olmesartan medoxomil]	150	110 ± 1.2	162	128 ± 2.5	182	168 ± 28	105 ± 20	177 ± 30	–
COc1ccc(-c2cc(=O)c3c(O)cc(O)cc3o2)cc1O [Diosmetin]	–	170 ± 120	–	–	181	–	–	–	169 ± 46
Cc1nnc(C(C)C)n1C1CC2CCC(C1)N2CCC(NC(=O)C1CCC(F)(F)CC1)c1ccccc1 (centres undefined) [Maraviroc]	–	95.9 ± 3.6	129	73.7 ± 15	163	88.8 ± 1.3	91.4 ± 26	123 ± 18	110 ± 12
C#Cc1cccc(Nc2ncnc3cc(OC)c(OCCCCCCC(=O)NO)cc23)c1	105	22.1 ± 10	4.55	77.52 ± 0.49	–	–	44.4 ± 5	–	–
COc1ccccc1Oc1c(NS(=O)(=O)c2ccc(C(C)(C)C)cc2)nc(-c2ncccn2)nc1OCCO.O [Bosentan Hydrate]	124	87.8 ± 26	101	172 ± 36	–	125 ± 8.9	87.1 ± 8.3	184 ± 2.7	–
O=C(C=Cc1cccc(S(=O)(=O)Nc2ccccc2)c1)NO [Belinostat (PXD101)]	104	39.6 ± 33	6.42	55.1 ± 25	–	–	43.7 ± 1.1	–	–
CNCCc1ccccn1.Cl.Cl [Betahistine 2HCl]	134	103 ± 23	140	89.7 ± 17	–	133 ± 48	93.5 ± 30	186 ± 14	–
Nc1ccccc1NC(=O)c1ccc(CNc2nccc(-c3cccnc3)n2)cc1 [Mocetinostat (MGCD0103, MG0103)]	87	78.4 ± 73	5.73	150 ± 160	–	–	109 ± 13	–	–
CC1(C)CCC(CN2CCN(c3ccc(C(=O)NS(=O)(=O)c4ccc(NCC5CCOCC5)c([N+](=O)[O-])c4)c(Oc4cnc5[nH]ccc5c4)c3)CC2)=C(c2ccc(Cl)cc2)C1	–	61.5 ± 30	68.4	129 ± 10	80	101 ± 14	151 ± 32	99.4 ± 53	83.9 ± 55
O=c1[nH]c(=O)n(C2CC(O)C(CO)O2)cc1I (centres undefined) [Idoxuridine]	–	106 ± 8.6	106	–	129	112 ± 6.1	–	116.3 ± 1.1	165 ± 77
O=c1oc2cc(O)ccc2s1 [Tioxolone]	–	87.9 ± 13	96.8	85.9 ± 17	172	109.1 ± 0.84	129 ± 28	145 ± 30	115.5 ± 0.72
Nc1nc(NC2CC2)c2ncn(C3C=CC(CO)C3)c2n1 (centres undefined) [Abacavir]	–	–	118	193 ± 30	121	–	179 ± 28	–	173 ± 35
CCC(CO)Nc1nc(NCc2ccccc2)c2ncn(C(C)C)c2n1 (centres undefined) [Roscovitine (Seliciclib,CYC202)]	–	55.1 ± 22	176	77.4 ± 2.6	138	145 ± 25	90.4 ± 1.3	123 ± 4.2	80.4 ± 47
